# Test results taken from paper PMC8384837, “Expanding the binding specificity for RNA recognition by a PUF domain”.
# Columns and labels:
# Assay in all cases: yeast three-hybrid, YBZ-1, SC-Leu-His + 0.5 mM 3-AT, 4 days
# Settings in all cases: tags: N-Gal4 AD-HA kept; label: inside an RPR1-promoter hybrid RNA with tandem MS2 sites; ssRNA
# [1] = biological target: PUM1 PUF domain R7-KYF (Homo sapiens, UniProt Q14671 828-1176, S1079K;N1080Y;E1083F)
# Method in brief: (§1)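 The interaction score is the logarithmic change in variant frequency from input to selection. It uses log2, with a pseudocount of 1 for absent variants, and frequencies came from PCR-amplified, Illumina-sequenced repeat regions. The libraries were Pumilio-1 PUF domains randomized at the three base-contacting residues per repeat, co-expressed with matching RNA elements in strain YBZ-1 (LexA–MS2 coat fusion, HIS3 reporter). Plating lasted four days on SC-Leu (input) or SC-Leu-His + 0.5 mM 3-AT (selection).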
# [2] = biological target: PUM1 PUF domain R1-RKR (Homo sapiens, UniProt Q14671 828-1176, S863R;R864K;Q867R)
# Method in brief: as §1
# [3] = biological target: PUM1 PUF domain R3-YRA (Homo sapiens, UniProt Q14671 828-1176, C935Y;Q939A)
# Method in brief: as §1
# [4] = biological target: PUM1 PUF domain R3-FCA (Homo sapiens, UniProt Q14671 828-1176, C935F;R936C;Q939A)
# Method in brief: as §1
# [5] = biological target: PUM1 PUF domain R5-RYC (Homo sapiens, UniProt Q14671 828-1176, C1007R;R1008Y;Q1011C)
# Method in brief: as §1
# [6] = biological target: PUM1 PUF domain R8-KWN (Homo sapiens, UniProt Q14671 828-1176, N1122K;Y1123W;Q1126N)
# Method in brief: as §1
# [7] = biological target: PUM1 PUF domain R4-PRQ (Homo sapiens, UniProt Q14671 828-1176, N971P;H972R)
# Method in brief: as §1
# [8] = biological target: PUM1 PUF domain R4-HHN (Homo sapiens, UniProt Q14671 828-1176, N971H;Q975N)
# Method in brief: as §1
# [9] = biological target: PUM1 PUF domain R3-DYG (Homo sapiens, UniProt Q14671 828-1176, C935D;R936Y;Q939G)
# Method in brief: as §1
# [10] = biological target: T1, PUM1 PUF domain R6-GWQ (Homo sapiens, UniProt Q14671 828-1176, N1043G;Y1044W)
# T1 sequence: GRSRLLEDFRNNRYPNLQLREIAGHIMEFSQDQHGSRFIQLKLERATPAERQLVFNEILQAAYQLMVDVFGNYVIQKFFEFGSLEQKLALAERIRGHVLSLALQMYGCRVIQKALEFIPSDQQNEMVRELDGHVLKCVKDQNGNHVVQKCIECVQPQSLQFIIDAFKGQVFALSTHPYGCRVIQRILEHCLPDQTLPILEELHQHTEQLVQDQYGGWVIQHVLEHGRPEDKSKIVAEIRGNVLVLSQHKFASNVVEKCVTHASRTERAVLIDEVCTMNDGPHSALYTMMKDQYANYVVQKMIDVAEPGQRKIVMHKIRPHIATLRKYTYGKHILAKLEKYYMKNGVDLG
# Method in brief: as §1
sequence,measurement,setting,value
GGCUAGAACUAGUGGAUCCCCCGGCGCCCGGCGGCUCGAGCCCGGGUAAGUCUAAAUAGUCUGCAUGCCGCCGGGCGCCAUGCCUGCAGGUCGACUCUAGAAAACAUG,binding signal,[1],6.02 log2 enrichment (interaction score)
GGCUAGAACUAGUGGAUCCCCCGGCGCCCGGCGGCUCGAGCCCGGGUAAGUGUAAAUCGUCUGCAUGCCGCCGGGCGCCAUGCCUGCAGGUCGACUCUAGAAAACAUG,binding signal,[2],3.04 log2 enrichment (interaction score)
GGCUAGAACUAGUGGAUCCCCCGGCGCCCGGCGGCUCGAGCCCGGGUAAGUGUAAGUAGUCUGCAUGCCGCCGGGCGCCAUGCCUGCAGGUCGACUCUAGAAAACAUG,binding signal,[3],5.09 log2 enrichment (interaction score)
same,binding signal,[4],5.61 log2 enrichment (interaction score)
GGCUAGAACUAGUGGAUCCCCCGGCGCCCGGCGGCUCGAGCCCGGGUAAGUGUUAAUAGUCUGCAUGCCGCCGGGCGCCAUGCCUGCAGGUCGACUCUAGAAAACAUG,binding signal,[5],4.89 log2 enrichment (interaction score)
GGCUAGAACUAGUGGAUCCCCCGGCGCCCGGCGGCUCGAGCCCGGGUAAGCGUAAAUAGUCUGCAUGCCGCCGGGCGCCAUGCCUGCAGGUCGACUCUAGAAAACAUG,binding signal,[6],2.89 log2 enrichment (interaction score)
GGCUAGAACUAGUGGAUCCCCCGGCGCCCGGCGGCUCGAGCCCGGGUAAGUGUCAAUAGUCUGCAUGCCGCCGGGCGCCAUGCCUGCAGGUCGACUCUAGAAAACAUG,binding signal,[5],4.73 log2 enrichment (interaction score)
GGCUAGAACUAGUGGAUCCCCCGGCGCCCGGCGGCUCGAGCCCGGGUAAGUGUACAUAGUCUGCAUGCCGCCGGGCGCCAUGCCUGCAGGUCGACUCUAGAAAACAUG,binding signal,[7],3.53 log2 enrichment (interaction score)
GGCUAGAACUAGUGGAUCCCCCGGCGCCCGGCGGCUCGAGCCCGGGUAAGGGUAAAUAGUCUGCAUGCCGCCGGGCGCCAUGCCUGCAGGUCGACUCUAGAAAACAUG,binding signal,[6],2.68 log2 enrichment (interaction score)
GGCUAGAACUAGUGGAUCCCCCGGCGCCCGGCGGCUCGAGCCCGGGUAAGUGUAUAUAGUCUGCAUGCCGCCGGGCGCCAUGCCUGCAGGUCGACUCUAGAAAACAUG,binding signal,[8],6.48 log2 enrichment (interaction score)
GGCUAGAACUAGUGGAUCCCCCGGCGCCCGGCGGCUCGAGCCCGGGUAAGUGUAAAUAGUCUGCAUGCCGCCGGGCGCCAUGCCUGCAGGUCGACUCUAGAAAACAUG,binding signal,[3],0.87 log2 enrichment (interaction score)
same,binding signal,[6],2.44 log2 enrichment (interaction score)
same,binding signal,[9],3.9 log2 enrichment (interaction score)
same,binding signal,[5],3.48 log2 enrichment (interaction score)
same,binding signal,[10],5.78 log2 enrichment (interaction score)
GGCUAGAACUAGUGGAUCCCCCGGCGCCCGGCGGCUCGAGCCCGGGUAAGUGUAAAUUGUCUGCAUGCCGCCGGGCGCCAUGCCUGCAGGUCGACUCUAGAAAACAUG,binding signal,[2],3.15 log2 enrichment (interaction score)
GGCUAGAACUAGUGGAUCCCCCGGCGCCCGGCGGCUCGAGCCCGGGUAAGUGUAAUUAGUCUGCAUGCCGCCGGGCGCCAUGCCUGCAGGUCGACUCUAGAAAACAUG,binding signal,[9],1.49 log2 enrichment (interaction score)
GGCUAGAACUAGUGGAUCCCCCGGCGCCCGGCGGCUCGAGCCCGGGUAAGUAUAAAUAGUCUGCAUGCCGCCGGGCGCCAUGCCUGCAGGUCGACUCUAGAAAACAUG,binding signal,[1],3.75 log2 enrichment (interaction score)
